{"source": "paper PMC5540273", "about": "(PLoS ONE, 2017);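 note: KINOMEscan kinase panel screen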"}
{"tested_on": "CDK3", "details": "concentration: 1 μM,replicates: in singlicate; n = 1", "units": {"%Inh": "%"}}
{"smiles": "CC(C)N1C(=O)Cc2cc(Nc3ncc(C(F)(F)F)c(NCc4cccc(S(C)(=O)=O)c4)n3)ccc21", "%Inh": 5}
{"smiles": "C[C@H]1Oc2cc(cnc2N)-c2c(nn(C)c2C#N)CN(C)C(=O)c2ccc(F)cc21", "%Inh": 6}
{"smiles": "Cc1occc1-c1nc(N)c(OC[C@@H](N)Cc2c[nH]c3ccccc23)cc1-c1cc2c(C)n[nH]c2cn1", "note": "[GSK1660450]", "%Inh": 12}
{"smiles": "Cc1ccc2c(-c3ccncc3)c(-c3ccc(F)cc3)nn2c1.Cl", "note": "[GW461484]", "%Inh": 0}
{"smiles": "CCN(CC)CCCCNc1ncc2cc(-c3c(Cl)cccc3Cl)c(NC(=O)NC(C)(C)C)nc2n1", "%Inh": 10}
{"smiles": "CCN(CC)CCOc1ccc(Nc2ncc3cc(-c4c(Cl)cccc4Cl)c(=O)n(C)c3n2)cc1", "note": "[SB-601273]", "%Inh": 9}
{"smiles": "NC(=O)c1cc(-c2ccccc2)cc2c(C3CCNCC3)c[nH]c12", "note": "[GSK301362]", "%Inh": 16}
{"smiles": "CCn1c(-c2nonc2N)nc2c(C#CC(C)(C)O)nc(OCCN)cc21.Cl.Cl", "note": "[GSK902056]", "%Inh": 22}
{"smiles": "O=C(NCCNc1ccnc(NCc2ccc(F)cc2)n1)c1cc2ccccc2s1", "note": "[GSK1379944]", "%Inh": 83}
{"smiles": "Cl.Oc1cc(-c2nc(-c3ccccc3)[nH]c2-c2ccncc2)ccc1Cl", "note": "[SB-386023]", "%Inh": 0}
{"smiles": "COc1ccc(C[C@@H](CN)NC(=O)c2cc(Br)c(-c3ccnc4[nH]ccc34)s2)cc1.Cl.Cl", "note": "[GSK1389063]", "%Inh": 5}
{"smiles": "Cl.Cl.NC[C@H](CC1CCCCC1)NC(=O)c1cc(Br)c(-c2ccnc3[nH]ccc23)s1", "note": "[GSK1581427]", "%Inh": 0}
{"smiles": "CN(C)CCOc1ccc(-c2cc(-c3c[nH]nc3-c3ccccn3)ccn2)cc1", "note": "[GW835314]", "%Inh": 16}
{"smiles": "C[C@@H](Oc1cc(-c2cnn(C3CCNCC3)c2)cnc1N)c1c(Cl)ccc(F)c1Cl", "%Inh": 12}
{"smiles": "Nc1nc(Nc2ccccc2)cc(-c2ccc3c(N)n[nH]c3c2)n1", "note": "[GSK2225749]", "%Inh": 8}
{"tested_on": "CDK4-cyclinD1", "details": "concentration: 1 μM,replicates: in singlicate; n = 1", "units": {"%Inh": "%"}}
{"smiles": "Cc1n[nH]c2ccc(-c3cc(OC[C@@H](N)Cc4ccccc4)cnc3-c3ccoc3)cc12.O=C(O)C(F)(F)F.O=C(O)C(F)(F)F", "note": "[GSK507358]", "%Inh": 0}
{"smiles": "CC(C)Nc1cc(-c2ccc3c(N)n[nH]c3c2)nc(N)n1", "note": "[GSK2221681]", "%Inh": 0}
{"smiles": "CNC(=O)c1ccccc1Sc1ccc2c(/C=C/c3ccccn3)n[nH]c2c1", "%Inh": 0}
{"smiles": "Cl.Cl.NC[C@H](Cc1ccc(C(F)(F)F)cc1)NC(=O)c1cc(Br)c(-c2ccnc3[nH]ccc23)s1", "note": "[GSK1487252]", "%Inh": 14}
{"smiles": "Cl.Cl.Nc1nc(-c2ccc3c(N)n[nH]c3c2)cc(N2CCCC(NC(=O)c3ccccc3)C2)n1", "note": "(stereo not drawn) [GSK2286775]", "%Inh": 0}
{"smiles": "O=C(NCCCN1CCOC1=O)c1cnc(NCc2cc(Cl)ccc2Cl)nc1NC1CCCC1", "%Inh": 4}
{"smiles": "CN(C)CC(O)COc1ccc(Nc2nccc(-c3cnn4nc(N5CCOCC5)ccc34)n2)cc1", "note": "(stereo not drawn) [GW767488]", "%Inh": 99.4}
{"smiles": "Cc1ccc(-n2nc(C(C)(C)C)cc2NC(=O)Nc2ccc(OCCN3CCOCC3)c3ccccc23)cc1", "note": "[GW839464]", "%Inh": 5}
{"smiles": "Cc1cc(C(=O)Nc2ccc(Oc3ccc4nc(NC(=O)C5CC5)cn4n3)cc2)nn1-c1ccccc1", "%Inh": 13}
{"smiles": "C=CC(=O)Nc1cc2c(Nc3ccc(F)c(Cl)c3)ncnc2cc1OCCCN1CCOCC1", "note": "[GW781483]", "%Inh": 27}
{"smiles": "Cc1cc2cn[nH]c2cc1-c1cccc2c(N)c(C(N)=O)nnc12", "%Inh": 8}
{"smiles": "C[C@@H]1CCN(C(=O)CC#N)C[C@@H]1N(C)c1ncnc2[nH]ccc12", "%Inh": 0}
{"smiles": "CC(C)N1C(=O)Cc2cc(Nc3ncc(C(F)(F)F)c(NCc4cccc(S(C)(=O)=O)c4)n3)ccc21", "%Inh": 26}
{"smiles": "C[C@H]1Oc2cc(cnc2N)-c2c(nn(C)c2C#N)CN(C)C(=O)c2ccc(F)cc21", "%Inh": 0}
{"smiles": "Cc1occc1-c1nc(N)c(OC[C@@H](N)Cc2c[nH]c3ccccc23)cc1-c1cc2c(C)n[nH]c2cn1", "note": "[GSK1660450]", "%Inh": 0}
{"smiles": "Cc1ccc2c(-c3ccncc3)c(-c3ccc(F)cc3)nn2c1.Cl", "note": "[GW461484]", "%Inh": 0}
{"smiles": "CCN(CC)CCCCNc1ncc2cc(-c3c(Cl)cccc3Cl)c(NC(=O)NC(C)(C)C)nc2n1", "%Inh": 0}
{"smiles": "CCN(CC)CCOc1ccc(Nc2ncc3cc(-c4c(Cl)cccc4Cl)c(=O)n(C)c3n2)cc1", "note": "[SB-601273]", "%Inh": 80}
{"smiles": "NC(=O)c1cc(-c2ccccc2)cc2c(C3CCNCC3)c[nH]c12", "note": "[GSK301362]", "%Inh": 0}
{"smiles": "CCn1c(-c2nonc2N)nc2c(C#CC(C)(C)O)nc(OCCN)cc21.Cl.Cl", "note": "[GSK902056]", "%Inh": 0}
{"smiles": "O=C(NCCNc1ccnc(NCc2ccc(F)cc2)n1)c1cc2ccccc2s1", "note": "[GSK1379944]", "%Inh": 84}
{"smiles": "Cl.Oc1cc(-c2nc(-c3ccccc3)[nH]c2-c2ccncc2)ccc1Cl", "note": "[SB-386023]", "%Inh": 2}
{"smiles": "COc1ccc(C[C@@H](CN)NC(=O)c2cc(Br)c(-c3ccnc4[nH]ccc34)s2)cc1.Cl.Cl", "note": "[GSK1389063]", "%Inh": 0}
{"smiles": "Cl.Cl.NC[C@H](CC1CCCCC1)NC(=O)c1cc(Br)c(-c2ccnc3[nH]ccc23)s1", "note": "[GSK1581427]", "%Inh": 0}
{"smiles": "CN(C)CCOc1ccc(-c2cc(-c3c[nH]nc3-c3ccccn3)ccn2)cc1", "note": "[GW835314]", "%Inh": 0}
{"smiles": "C[C@@H](Oc1cc(-c2cnn(C3CCNCC3)c2)cnc1N)c1c(Cl)ccc(F)c1Cl", "%Inh": 12}
{"smiles": "Nc1nc(Nc2ccccc2)cc(-c2ccc3c(N)n[nH]c3c2)n1", "note": "[GSK2225749]", "%Inh": 0}
